This is an account of results in PubChem BioAssay (Tox21).

A short description of experiment [1]: Human pregnane X receptor (PXR) small molecule agonists, qHTS cell viability counter screen (AID 1346977). Note: nearly all actives have a fitted effect of over 50% in size. Note: potency is the fitted concentration of half-maximal effect. The following applies: PXR-Luc HepG2 viability, CellTiter-Fluor, 24 h; series mostly up to 92.4 µM. The method, boiled down:
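PXR-Luc HepG2 cells in medium with 5% charcoal-stripped FBS were pre-incubated 5hr, then exposed to compounds for 24hr at 37C. Viability was read in the same wells by CellTiter-Fluor fluorescence, reagent added after 23hr with a 1hr incubation.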
(qHTS replaces the single test concentration by a dilution series.)

Experiment [2] in a line: Caspase-3/7 induction in HepG2 cells by small molecules, qHTS assay (AID 1346978). Note: nearly all actives have a fitted effect of over 15% in size. The following applies: HepG2 caspase-3/7 activation, Caspase-Glo luminescence, 17 h; series mostly up to 92.4 µM. Put shortly: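 Wild-type HepG2 cells, 2,000/well, settled 5 hr at 37 C and 5% CO2, then compound-treated for 17 hr; caspase-3/7 activity read by luminescent Caspase-Glo 3/7 after 30 min at room temperature.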

The nature of experiment [3]: Caspase-3/7 induction in CHO-K1 cells by small molecules, qHTS cell viability counter screen (AID 1346979). Note: nearly all actives have a fitted effect of over 35% in size. Note: potency is the fitted concentration of half-maximal effect. As to conditions: CellTiter-Fluor fluorescence, 17 h; series mostly up to 92.4 µM. The method, boiled down: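 Wild-type CHO-K1 cells were seeded at 1,500 per well, rested 5hr at 37 C, then exposed to compounds in DMSO. After 16hr, CellTiter-Fluor reagent was added and fluorescence read 1hr later as the viability measure.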

The nature of experiment [4]: Caspase-3/7 induction in HepG2 cells by small molecules, qHTS cell viability counter screen (AID 1346981). Note: nearly all actives have a fitted effect of over 30% in size. The following applies: CellTiter-Fluor fluorescence, 17 h; series mostly up to 92.4 µM. The method, boiled down: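 Fluorescence read-out of live-cell protease activity (CellTiter-Fluor) after 1 hr with reagent. This was measured in the same wells as the caspase-3/7 luminescence, on HepG2 cells exposed to DMSO-dissolved compounds for 16 hr at 37 C.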

In experiment [5] the target is Nuclear receptor subfamily 1 group I member 2 (Homo sapiens) (UniProt O75469). The experiment is described as follows: Human pregnane X receptor (PXR) small molecule agonists, qHTS assay (AID 1346982). Note: nearly all actives have a fitted effect of over 35% in size. Note: potency is the fitted concentration of half-maximal effect. The following applies: PXR-Luc HepG2, CYP3A4 luciferase reporter, 24 h; series mostly up to 92.4 µM. The method, boiled down:
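HepG2 PXR-Luc reporter line, 5% charcoal-stripped FBS; 5 hr pre-incubation, compound (DMSO) 24 hr at 37 C/5% CO2; ONE-Glo 30 min RT; luminescence read-out.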

Experiment [6] concerns the target Nuclear receptor subfamily 1 group I member 2 (Rattus norvegicus) (UniProt Q9R1A7). The experiment is described as follows: Rat pregnane X receptor (rPXR) activation by small molecules, qHTS assay (AID 1346983). Note: nearly all actives have a fitted effect of over 20% in size. As to conditions: rPXR luciferase reporter cells, One-Glo luminescence, 24 h; stronger effect = higher value. Put shortly:
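Cell-based rPXR activation assay: rPXR cells, 2,000 per well, rested 5hr at 37 C, then exposed to compounds in DMSO for 24 hr at 37 C. Luciferase activity read by One-Glo luminescence after 30 min at room temperature.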

Experiment [7] deals with Nuclear receptor subfamily 1 group I member 2 (Homo sapiens) (UniProt O75469). Put plainly: CYP3A4 induction through human pregnane X receptor (PXR) by small molecules, qHTS assay (AID 1346984). Note: nearly all actives have a fitted effect of over 40% in size. The following applies: DPX-2 HepG2 PXR, CYP3A4-luciferin luminescence, 24 h; series mostly up to 46.1 µM. Put shortly:
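HepG2-derived DPX-2 line carrying PXR plus a CYP3A4-promoter luciferase reporter; cells plated 5 hr, compound-exposed 24 hr at 37C. CYP3A4 activity probed with 3uM (final) Luciferin-IPA for 3hr, then luciferase read after One-Glo.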

Experiment [8] has the same target. The experiment is described as follows: Human pregnane X receptor (PXR) activation by small molecules, qHTS assay (AID 1346985). Note: nearly all actives have a fitted effect of over 40% in size. The following applies: DPX-2 HepG2 CYP3A4-luciferase, 24 h; series mostly up to 38.3 µM. Put shortly:
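DPX-2 cells (HepG2 co-transfected with a PXR response element and a CYP3A4-promoter luciferase construct) were seeded at 2,000 per well, rested 5 hr at 37C, then exposed to DMSO-dissolved compounds for 24 hr. Activation was read as luciferase luminescence.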

Experiment [9] has as its target Cytochrome P450 2D6 (Homo sapiens) (UniProt P10635). Put plainly: Cytochrome P450 Family 2 Subfamily D Member 6 (CYP2D6) small molecule antagonists: luciferase reporter qHTS assay (AID 1671196). Note: nearly all actives have a fitted effect of over 50% in size. As to conditions: P450-Glo CYP2D6 enzyme assay, luciferin luminescence, 1 h; series mostly up to 115 µM. The method, boiled down:
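Luminogenic proluciferin substrate, CYP2D6 enzyme; 10 min RT preincubation with compound, NADPH regeneration system added, 1 h RT. Stop/detection reagent, 20 min RT, luminescence read (RLU). Signal proportional to CYP activity.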
(In general: Reporter assays use an easily measured gene product as a stand-in for the process of interest.)

Experiment [10] deals with Cytochrome P450 2C19 (Homo sapiens) (UniProt P33261). The experiment is described as follows: Cytochrome P450 Family 2 Subfamily C Member 19 (CYP2C19) small molecule antagonists: luciferase reporter qHTS assay (AID 1671197). Note: nearly all actives have a fitted effect of over 65% in size. Note: potency is the fitted concentration of half-maximal effect. The following applies: P450-Glo CYP2C19 enzyme, luciferin luminescence, 1 h; series mostly up to 115 µM. The method, boiled down:
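P450-Glo CYP2C19 screening system; proluciferin substrate; DMSO compound stocks; 10 min RT preincubation; NADPH regeneration, 1 h at 37C; luciferin detection reagent, 20 min RT; luminescence as RLU.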

Experiment [11] has as its target Cytochrome P450 2C9 (Homo sapiens) (UniProt P11712). The experiment is described as follows: Cytochrome P450 Family 2 Subfamily C Member 9 (CYP2C9) small molecule antagonists: luciferase reporter qHTS assay (AID 1671198). Note: nearly all actives have a fitted effect of over 50% in size. Note: potency is the fitted concentration of half-maximal effect. The following applies: P450-Glo CYP2C9 enzyme assay, luciferin luminescence; series mostly up to 115 µM. Put shortly:
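P450-Glo proluciferin substrate with CYP2C9 enzyme; 10 min RT preincubation, then NADPH regeneration 1 h at 37C; luciferin detection reagent 20 min RT, luminescence in relative luminescence units.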

Experiment [12] addresses Cytochrome P450 1A2 (Homo sapiens) (UniProt P05177). The experiment is described as follows: Cytochrome P450 Family 1 Subfamily A Member 2 (CYP1A2) small molecule antagonists: luciferase reporter qHTS assay (AID 1671199). Note: nearly all actives have a fitted effect of over 50% in size. Note: potency is the fitted concentration of half-maximal effect. The following applies: P450-Glo CYP1A2 enzyme, luciferin luminescence, 1 h; series mostly up to 115 µM. Put shortly: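 Luminescence readout (relative luminescence units) after luciferin detection reagent, 20 min RT. Preceded by 1 h room-temperature CYP1A2 reaction with NADPH regeneration solution following 10 min compound preincubation with enzyme and proluciferin substrate. Furafylline positive control.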

For experiment [13], the target named is Voltage-gated inwardly rectifying potassium channel KCNH2 (Homo sapiens) (UniProt Q12809). Put plainly: Human Ether-a-go-go-Related Gene (hERG) channel small molecule antagonists: fluorescence cell-based qHTS assay (AID 1671200). The following applies: hERG-U2OS cells, FluxOR thallium flux fluorescence; series mostly up to 76.8 µM. Put shortly: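 U2OS cells expressing the channel were plated at 1000 cells/well, incubated overnight at 37 C, then loaded with FluxOR II thallium-sensitive dye for 1 h at room temperature in the dark, with a further 10 min at room temperature before stimulation.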
Voltage-gated inwardly rectifying potassium channel KCNH2 (Homo sapiens), sequence (Q12809 whole entry, looked up): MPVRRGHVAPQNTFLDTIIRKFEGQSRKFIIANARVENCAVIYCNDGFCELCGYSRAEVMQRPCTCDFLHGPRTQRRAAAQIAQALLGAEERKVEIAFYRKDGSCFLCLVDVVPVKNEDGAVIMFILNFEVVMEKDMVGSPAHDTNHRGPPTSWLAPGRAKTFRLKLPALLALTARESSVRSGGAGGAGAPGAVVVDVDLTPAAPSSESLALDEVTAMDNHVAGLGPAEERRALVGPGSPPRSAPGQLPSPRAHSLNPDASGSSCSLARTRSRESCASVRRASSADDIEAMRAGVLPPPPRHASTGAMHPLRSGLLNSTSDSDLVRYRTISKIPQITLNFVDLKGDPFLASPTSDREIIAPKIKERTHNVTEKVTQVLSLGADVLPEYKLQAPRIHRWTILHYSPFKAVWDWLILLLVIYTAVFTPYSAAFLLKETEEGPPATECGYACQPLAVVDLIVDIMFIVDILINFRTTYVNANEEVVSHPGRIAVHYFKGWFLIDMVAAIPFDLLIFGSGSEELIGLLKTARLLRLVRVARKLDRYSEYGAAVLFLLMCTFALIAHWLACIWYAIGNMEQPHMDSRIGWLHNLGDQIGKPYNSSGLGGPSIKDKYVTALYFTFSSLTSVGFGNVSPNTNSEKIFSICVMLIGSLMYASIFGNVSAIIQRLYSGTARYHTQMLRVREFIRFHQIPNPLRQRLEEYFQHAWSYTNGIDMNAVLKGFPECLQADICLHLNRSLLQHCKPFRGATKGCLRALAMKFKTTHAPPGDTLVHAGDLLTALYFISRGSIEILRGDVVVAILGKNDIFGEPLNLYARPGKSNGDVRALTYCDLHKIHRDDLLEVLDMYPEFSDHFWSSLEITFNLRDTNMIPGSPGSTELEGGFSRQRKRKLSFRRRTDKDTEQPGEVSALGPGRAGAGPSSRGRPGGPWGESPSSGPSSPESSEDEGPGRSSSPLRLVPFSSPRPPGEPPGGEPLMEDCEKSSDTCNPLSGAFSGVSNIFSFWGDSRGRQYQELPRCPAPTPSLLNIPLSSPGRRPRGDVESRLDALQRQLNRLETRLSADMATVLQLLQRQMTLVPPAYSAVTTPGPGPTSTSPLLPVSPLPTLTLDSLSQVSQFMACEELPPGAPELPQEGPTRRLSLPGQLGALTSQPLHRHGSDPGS

The target of experiment [14] is Cytochrome P450 3A4 (Homo sapiens) (UniProt P08684). Put plainly: Cytochrome P450 Family 3 Subfamily A Member 4 (CYP3A4) small molecule antagonists: luciferase reporter qHTS assay (AID 1671201). Note: nearly all actives have a fitted effect of over 50% in size. As to conditions: P450-Glo CYP3A4 enzyme, luciferin luminescence, 1 h; series mostly up to 115 µM. Put shortly:
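P450-Glo CYP3A4 system with proluciferin substrate; compounds preincubated 10 min RT with enzyme-substrate mix, then NADPH regeneration added for 1 h RT. Detection reagent 20 min, luminescence read as relative luminescence units.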

A short description of experiment [15]: Caspase-3/7 induction in CHO-K1 cells by small molecules, qHTS assay (AID 1346980). Note: nearly all actives have a fitted effect of over 15% in size. The following applies: CHO-K1 caspase-3/7 induction, Caspase-Glo luminescence, 17 h; series mostly up to 92.4 µM. The method, boiled down: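 Wild-type CHO-K1 cells exposed to compounds for 17hr at 37 C, 5% CO2. Caspase-3/7 activity then measured by Caspase-Glo 3/7 luminescence after 30min at room temperature.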

Values joined by “and” are separate entries in the source; they are usually repeats but may differ in a detail not shown here. Identical values can stand only once. Records with an inconclusive call do not appear. The source holds several records for some structures; these can differ, active in one and inactive in another. Active and inactive are the calls of the source. Calls come from the whole dose curve; as a rule, active = well fitted curve in the direction sought with a large enough effect in the repeat runs; inconclusive = weak or mixed curves; inactive = no such curve, though single readings can be large; an effect the other way counts as inactive or inconclusive.
% is set by controls: 0 for no effect and ±100 for the full control effect.

Nuclear receptor subfamily 1 group I member 2 (Rattus norvegicus), sequence (Q9R1A7 whole entry, looked up): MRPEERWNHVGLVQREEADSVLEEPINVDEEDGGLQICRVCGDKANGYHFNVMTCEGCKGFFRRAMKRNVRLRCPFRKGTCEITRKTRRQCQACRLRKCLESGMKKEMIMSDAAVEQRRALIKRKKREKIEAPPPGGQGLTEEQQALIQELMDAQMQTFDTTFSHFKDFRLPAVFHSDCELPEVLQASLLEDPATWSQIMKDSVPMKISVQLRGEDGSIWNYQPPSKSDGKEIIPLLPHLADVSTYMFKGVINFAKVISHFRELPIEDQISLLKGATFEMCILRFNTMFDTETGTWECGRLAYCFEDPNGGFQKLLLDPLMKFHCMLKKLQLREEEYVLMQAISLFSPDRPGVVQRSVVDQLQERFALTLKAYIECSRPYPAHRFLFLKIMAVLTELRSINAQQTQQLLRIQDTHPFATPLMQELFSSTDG
Cytochrome P450 1A2 (Homo sapiens), sequence (P05177 whole entry, looked up): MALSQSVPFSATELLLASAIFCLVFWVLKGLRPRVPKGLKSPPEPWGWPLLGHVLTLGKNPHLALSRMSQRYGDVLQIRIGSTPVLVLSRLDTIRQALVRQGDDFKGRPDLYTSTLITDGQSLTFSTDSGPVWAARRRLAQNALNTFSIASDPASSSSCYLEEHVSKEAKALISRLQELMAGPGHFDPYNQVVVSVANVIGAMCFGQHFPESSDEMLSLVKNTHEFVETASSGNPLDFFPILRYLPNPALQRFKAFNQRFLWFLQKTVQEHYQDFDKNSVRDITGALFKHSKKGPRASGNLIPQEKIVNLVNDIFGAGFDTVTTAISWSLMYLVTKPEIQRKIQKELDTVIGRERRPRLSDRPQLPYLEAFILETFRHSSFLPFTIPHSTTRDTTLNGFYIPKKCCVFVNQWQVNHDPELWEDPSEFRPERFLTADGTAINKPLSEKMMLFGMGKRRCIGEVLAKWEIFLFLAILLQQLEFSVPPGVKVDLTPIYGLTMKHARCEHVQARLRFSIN
Cytochrome P450 3A4 (Homo sapiens), sequence (P08684 whole entry, looked up): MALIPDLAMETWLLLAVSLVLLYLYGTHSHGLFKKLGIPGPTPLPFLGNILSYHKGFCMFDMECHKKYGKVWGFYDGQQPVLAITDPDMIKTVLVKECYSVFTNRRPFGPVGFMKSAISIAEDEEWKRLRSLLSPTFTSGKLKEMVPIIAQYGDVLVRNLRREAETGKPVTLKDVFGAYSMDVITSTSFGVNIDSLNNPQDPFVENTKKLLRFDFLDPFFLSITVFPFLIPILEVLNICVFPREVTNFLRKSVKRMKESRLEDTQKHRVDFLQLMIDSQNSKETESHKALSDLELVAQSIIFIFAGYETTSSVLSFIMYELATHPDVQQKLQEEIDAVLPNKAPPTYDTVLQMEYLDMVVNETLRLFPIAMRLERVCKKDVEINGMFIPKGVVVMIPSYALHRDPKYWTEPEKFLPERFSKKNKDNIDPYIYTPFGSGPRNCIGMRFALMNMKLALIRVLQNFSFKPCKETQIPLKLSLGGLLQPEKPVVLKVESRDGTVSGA
Cytochrome P450 2C19 (Homo sapiens), sequence (P33261 whole entry, looked up): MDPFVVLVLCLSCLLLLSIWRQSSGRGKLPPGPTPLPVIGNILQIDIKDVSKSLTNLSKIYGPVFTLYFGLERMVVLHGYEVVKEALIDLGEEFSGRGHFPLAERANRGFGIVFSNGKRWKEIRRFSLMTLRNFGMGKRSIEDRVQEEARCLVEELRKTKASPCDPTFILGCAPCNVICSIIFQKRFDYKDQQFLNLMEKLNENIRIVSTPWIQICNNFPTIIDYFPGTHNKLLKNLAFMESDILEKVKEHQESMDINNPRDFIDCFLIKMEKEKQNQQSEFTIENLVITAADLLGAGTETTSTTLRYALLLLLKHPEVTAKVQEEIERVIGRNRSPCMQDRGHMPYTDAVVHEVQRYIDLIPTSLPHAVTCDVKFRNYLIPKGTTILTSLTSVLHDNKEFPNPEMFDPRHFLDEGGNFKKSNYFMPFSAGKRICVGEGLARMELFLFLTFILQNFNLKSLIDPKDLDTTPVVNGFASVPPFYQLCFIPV
Cytochrome P450 2D6 (Homo sapiens), sequence (P10635 whole entry, looked up): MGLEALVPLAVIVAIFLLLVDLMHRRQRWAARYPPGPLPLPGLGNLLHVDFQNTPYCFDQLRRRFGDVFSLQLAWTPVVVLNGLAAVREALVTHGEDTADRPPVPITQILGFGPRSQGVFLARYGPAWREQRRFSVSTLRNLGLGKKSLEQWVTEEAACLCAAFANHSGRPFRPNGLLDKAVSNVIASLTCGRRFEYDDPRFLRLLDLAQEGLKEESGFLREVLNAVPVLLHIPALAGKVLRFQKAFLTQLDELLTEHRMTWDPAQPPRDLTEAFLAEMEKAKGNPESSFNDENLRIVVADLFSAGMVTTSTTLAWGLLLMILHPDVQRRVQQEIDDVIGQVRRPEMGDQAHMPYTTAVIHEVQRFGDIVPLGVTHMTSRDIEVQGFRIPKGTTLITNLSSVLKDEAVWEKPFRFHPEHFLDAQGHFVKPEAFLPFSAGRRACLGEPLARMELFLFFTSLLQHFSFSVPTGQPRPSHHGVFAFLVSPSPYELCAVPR
Nuclear receptor subfamily 1 group I member 2 (Homo sapiens), sequence (O75469 whole entry, looked up): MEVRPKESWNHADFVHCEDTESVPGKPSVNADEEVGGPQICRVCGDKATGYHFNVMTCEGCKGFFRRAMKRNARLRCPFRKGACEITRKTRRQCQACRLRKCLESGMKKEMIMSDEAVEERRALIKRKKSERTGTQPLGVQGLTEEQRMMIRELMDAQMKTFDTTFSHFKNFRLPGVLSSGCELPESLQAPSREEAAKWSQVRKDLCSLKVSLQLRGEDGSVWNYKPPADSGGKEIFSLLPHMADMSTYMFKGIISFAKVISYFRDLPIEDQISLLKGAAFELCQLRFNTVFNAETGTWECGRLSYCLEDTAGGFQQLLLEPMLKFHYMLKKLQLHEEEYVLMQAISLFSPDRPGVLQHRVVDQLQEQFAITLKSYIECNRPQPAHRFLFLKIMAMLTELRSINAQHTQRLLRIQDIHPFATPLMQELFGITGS
Cytochrome P450 2C9 (Homo sapiens), sequence (P11712 whole entry, looked up): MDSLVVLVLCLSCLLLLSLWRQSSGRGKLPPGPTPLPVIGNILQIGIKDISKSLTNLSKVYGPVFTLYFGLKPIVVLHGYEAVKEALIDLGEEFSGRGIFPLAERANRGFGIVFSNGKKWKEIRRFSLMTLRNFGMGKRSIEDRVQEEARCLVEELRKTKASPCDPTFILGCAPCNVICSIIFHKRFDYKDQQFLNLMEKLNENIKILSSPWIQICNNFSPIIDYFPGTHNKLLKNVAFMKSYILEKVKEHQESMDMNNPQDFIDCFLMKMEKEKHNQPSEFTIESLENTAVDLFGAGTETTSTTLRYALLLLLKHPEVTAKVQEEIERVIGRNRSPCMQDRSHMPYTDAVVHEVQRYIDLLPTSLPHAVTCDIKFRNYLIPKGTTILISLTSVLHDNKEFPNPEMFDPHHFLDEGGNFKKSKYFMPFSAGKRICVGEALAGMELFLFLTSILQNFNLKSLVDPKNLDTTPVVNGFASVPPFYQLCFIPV

With `Nc1ccc(C(=O)O)cc1`, the Potency result in experiment [1], in [2], in [3], in [4], in experiment [5] and in experiment [8] was “inactive” in each case. The Potency result in [9], in [10], in experiment [11], in experiment [12] and in experiment [14] was “inactive” throughout. In experiment [6], the max activation is -4.61% (inactive). For the same compound, the outcome in experiment [7] and in experiment [13] was inactive.
For the compound `Cc1ccccc1C(OCCN(C)C)c1ccccc1` (stereo not drawn), the Potency result in [1], in experiment [2], in experiment [3], in experiment [4], in [8] and in experiment [10] was “inactive” each time. The Potency result in experiment [11] and in experiment [14] was “inactive” in each case. For the same compound, the Potency entry in [5] is “inactive and 9.69 µM (active)”; in experiment [12], “inactive and 31.7 µM (active)”. Moreover, the max activation in experiment [6] is -0.826% (inactive). Further, the outcome in experiment [7] was inactive.
Regarding `CCCN(CCC)S(=O)(=O)c1ccc(C(=O)O)cc1`, the Potency result in experiment [1], in experiment [2], in experiment [3], in experiment [4], in experiment [9] and in experiment [10] was “inactive” each time. For the same compound, the Potency entry in [11] and in experiment [12] was “inactive” in each case. The outcome in experiment [13] was inactive.
For the compound `O=S(=O)(O)NC1CCCCC1`, the Potency result in experiment [1], in [2], in experiment [3] and in [4] was “inactive” throughout. In experiment [6], the max activation was -1.36% (inactive). Besides, the compound was called inactive in experiment [13].
In the case of `NS(=O)(=O)c1cc(C(=O)O)c(NCc2ccco2)cc1Cl`, the Potency result in experiment [1], in experiment [3], in experiment [4] and in experiment [5] was “inactive” each time. Also, in experiment [15], the compound was classed as inactive.
As for `c1ccc2[nH]ccc2c1`, the Potency is 17.8 µM (active) and inactive in [1]; 6.01 µM (active) and inactive in experiment [3]; 49.4 µM (active) and inactive in [10]; 35 µM (active) and inactive in experiment [11]; 35 µM (active) and 35.6 µM (active) and 17.4 µM (active) in experiment [12]. Also, the Potency result in experiment [2], in [4], in experiment [5], in experiment [8], in [9] and in experiment [14] was “inactive” in each case. For the same compound, the max activation in experiment [6] was -4.01% (inactive). Further, the outcome in experiment [7] and in experiment [13] was inactive.
On to `NC(=O)c1ccccc1O`, for which the Potency result in experiment [1], in experiment [2], in [3], in experiment [4], in experiment [5] and in experiment [8] was “inactive” each time. In addition, the Potency entry in [9], in [10], in experiment [11], in experiment [12] and in experiment [14] was “inactive” in each case. In addition, the max activation in experiment [6] was -6.5% (inactive). The outcome in experiment [7] and in experiment [13] was inactive.
Take `O=C(O)C(=O)O`: the Potency result in experiment [1], in experiment [2], in experiment [3], in experiment [4], in experiment [5] and in experiment [9] was “inactive” in each case. Further, the Potency result in experiment [11], in experiment [12] and in [14] was “inactive” in each case. Moreover, the Potency in [10] is 81 µM (active). Further, the activity change, negative = inhibition in [10] is -11.9% [at 10.5 µM] (inactive). Besides, in experiment [13], the outcome was inactive.
For the compound `Nc1ccc(S(=O)(=O)Nc2nccs2)cc1`, the Potency entry in [1], in experiment [2], in experiment [3], in [4], in [5] and in experiment [9] was “inactive” each time. Further, the Potency result in experiment [10], in experiment [11], in experiment [12] and in [14] was “inactive” in each case. Also, the compound was called inactive in [13].
As to `C1N2CN3CN1CN(C2)C3`, the Potency result in experiment [1], in [2], in [3], in experiment [4], in [5] and in [9] was “inactive” each time. For the same compound, the Potency entry in experiment [10], in experiment [11] and in experiment [14] was “inactive” in each case. Further, the Potency result in experiment [12] is “inactive and 15.5 µM (active)”. Further, in [13], the compound was called inactive.
